Inconclusive results are not listed. Where a call stands in place of a potency, no number is given. The source made the active and inactive calls. The call rests on the fitted dose curve; in most records, active means well fitted inhibition curve with a large enough effect; inconclusive means small, poorly fitted or top-dose-only effect; inactive means flat fitted curve, though single readings scatter.

Sequence of Calcium and integrin-binding protein 1 (Homo sapiens) (Q99828 whole entry, looked up): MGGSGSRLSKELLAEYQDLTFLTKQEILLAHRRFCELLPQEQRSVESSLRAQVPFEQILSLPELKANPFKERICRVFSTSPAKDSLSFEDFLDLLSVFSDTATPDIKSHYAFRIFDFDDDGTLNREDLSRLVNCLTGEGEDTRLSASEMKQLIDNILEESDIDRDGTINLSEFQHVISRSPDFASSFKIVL

This assay concerns the target Calcium and integrin-binding protein 1 (Homo sapiens) (UniProt Q99828). Put plainly: Primary qHTS for Identification of Calcium Integrin Binding Protein 1 (CIB1) Competitor (AID 1508620). Further: top concentration of the series differs between compounds. Conditions: CIB1-GST / FITC-alphaIIb peptide fluorescence polarization; series mostly up to 57.7 µM. The procedure, abridged: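 Fluorescence polarization competition: GST-tagged CIB1 (1 uM final) preincubated with compound 15 min at room temperature, then FITC-labelled alphaIIb peptide (100 nM final) added. After 15 min at room temperature, polarization read at Ex 480/Em 540.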
As for `COc1cc(/C=C/C(=O)O[C@H]2C[C@@H]3C(C(=O)O)=CO[C@@H](O[C@@H]4O[C@H](CO)[C@@H](O)[C@H](O)[C@H]4O)[C@@H]3[C@H]2C)ccc1O`, the Potency result is “inactive”. Same read-out and setting: with `C[C@H]1[C@H](C)CC[C@]2(C(=O)O)CC[C@]3(C)C(=CCC4[C@@]5(C)C[C@@H](O)[C@H](O)C(C)(C)C5CC[C@]43C)[C@H]12` (some centres undefined) the entry was “inactive”. For `CC1(C)C(=O)N2c3ccccc3C(O)(CC(C(=O)O)n3cnc4ccccc4c3=O)C2N1O` (centres undefined), the Potency result is “inactive”. `O=C(O)Cc1cn([C@@H]2O[C@H](CO)[C@@H](O)[C@H](O)[C@H]2O[C@@H]2O[C@H](CO)[C@@H](O)[C@H](O)[C@H]2O)c2ccccc12`: the Potency result was “inactive”.

In the case of `CC1(C)C[C@H](O)C[C@@]2(C)[C@H]1[C@H](O)C=C1COC(=O)[C@@]12O`, the Potency result was “inactive”.

With `CC1OC(O[C@H]2CC[C@@]3(C)C(CC[C@]4(C)C3CC=C3C5CC(C)(C)CC[C@]5(C(=O)OC5OC(CO)C(OC6OCC(OC7OCC(O)C(O)C7O)C(O)C6O)C(O)C5O)CC[C@]34C)C2(C)C)C(O)C(O)C1OC1OC(CO)C(O)C(OC2OC(CO)C(O)C(O)C2O)C1O` (some centres undefined), the activity change, negative = inhibition was -8.26% [at 12.4 µM] (inactive). Consider `C[C@]1(O)CC[C@@H]2C(C(=O)O)=CO[C@@H](O[C@@H]3O[C@H](CO)[C@@H](O)[C@H](O)[C@H]3O)[C@@H]21`, for which the Potency result is “inactive”. Turning to `COC(=O)c1ccc(OC)cc1O[C@@H]1O[C@H](CO[C@@H]2OC[C@@H](O)[C@H](O)[C@H]2O)[C@@H](O)[C@H](O)[C@H]1O`, the Potency entry was “inactive”. Still for that read-out and setting: with `CC1=CC23[C@H](C=C(C(=O)O)[C@@H]2COC(=O)[C@]3(O)CO)[C@@H]1C` (some centres undefined) the entry was “inactive”; with `CC1=C2C[C@@]3(C)C(CCC[C@@H]3C)C(O)C2(O)OC1=O` (some centres undefined), “inactive”; with `CC1(C)CC[C@]2(C(=O)O[C@@H]3O[C@H](CO)[C@@H](O)[C@H](O)[C@H]3O)CC[C@]3(C)C(=CCC4[C@@]5(C)CC[C@H](O[C@H]6O[C@H](CO)[C@@H](O)[C@H](O[C@@H]7O[C@H](CO)[C@@H](O)[C@H](O)[C@H]7O)[C@H]6O)C(C)(C)C5CC[C@]43C)[C@@H]2C1` (some centres undefined), “inactive”.

For `O=C(O)CCc1c(C(=O)O)[nH]c2cc(Cl)cc(Cl)c12`, the Potency result was “inactive”. Take `CC(=O)OC[C@]12[C@@H](OC(=O)c3ccoc3)C[C@@H]3[C@@H](OC(C)=O)[C@]1(OC3(C)C)[C@@](C)(O)C[C@H](OC(=O)c1ccoc1)[C@@H]2OC(=O)c1ccoc1`: the Potency entry is “inactive”. Same read-out and setting: with `C=C1C(O)C(O)C2(CC3C(C)=CCC4C(C)(C(=O)O)CCCC34C)OC2C1O` (centres undefined) the entry was “inactive”; with `CC1=C[C@H](O)[C@H]2C(C)(C)CCC[C@]2(C)[C@@]1(O)CO`, “inactive”. In the case of `CC1(C)CC[C@]2(C(=O)O[C@@H]3O[C@H](CO[C@@H]4O[C@H](CO[C@@H]5O[C@H](CO)[C@H](O)[C@H](O)[C@H]5O)[C@@H](O)[C@H](O)[C@H]4O)[C@@H](O)[C@H](O[C@@H]4O[C@H](CO)[C@@H](O)[C@H](O)[C@H]4O)[C@H]3O)[C@H](O)C[C@]3(C)C(=CCC4[C@@]5(C)CC[C@H](O[C@@H]6OC[C@@H](O)[C@H](O)[C@H]6O)[C@@](C)(C(=O)O)C5CC[C@]43C)[C@@H]2C1` (some centres undefined), the activity change, negative = inhibition was 3.63% [at 12.4 µM] (inactive). For `CC(=O)O[C@@H]1C(=O)C(C)=C(CCC(C)CC(=O)O)[C@@]2(C)CCCC(C)(C)C12` (some centres undefined), the Potency entry was “inactive”. With `CC1(C)CC[C@]2(C(=O)O)CC[C@]3(C)C(=CCC4[C@@]5(C)C(=O)C[C@H](O)[C@@](C)(CO)C5CC[C@]43C)[C@@H]2C1` (some centres undefined), the Potency result is “inactive”.

`NC[C@@H]1O[C@@H](O[C@@H]2[C@@H](O[C@@H]3O[C@H](CO)[C@@H](O)[C@H]3O)[C@H](O)[C@@H](N)C[C@H]2N)[C@@H](N)[C@H](O)[C@H]1O`: the Potency result was “inactive”.

As to `NC1(c2ccc(NC(=O)c3ccnc(-c4cc(C(=O)O)ccn4)c3)cc2)CC1`, the Potency entry was “inactive”. Same read-out and setting: with `CC(/C=C/C=C(\C)C(=O)O[C@@H]1O[C@H](CO[C@@H]2O[C@H](CO)[C@@H](O)[C@H](O)[C@H]2O)[C@@H](O)[C@H](O)[C@H]1O)=C\C=C\C=C(C)\C=C\C=C(/C)C(=O)O[C@@H]1C[C@](O)(C(=O)O)C[C@@H](O)[C@H]1OC(=O)/C=C/c1ccc(O)c(O)c1` the entry was “inactive”; with `CC(C)(O)C1CCC2(C)CCCC(C)(O)C2C1` (centres undefined), “inactive”. On to `C[C@@H]1O[C@@H](O[C@H]2[C@H](OC(=O)[C@]34CCC(C)(C)C[C@H]3C3=CCC5[C@@]6(C)C[C@@H](O)[C@@H](O)[C@@](C)(CO)C6[C@H](O)C[C@@]5(C)[C@]3(C)CC4)OC[C@H](O)[C@@H]2O)[C@H](O)[C@H](O)[C@H]1O[C@@H]1OC[C@@H](O)[C@H](O[C@H]2O[C@H](C)[C@@H](O)[C@H](O)[C@@H]2O)[C@H]1O` (some centres undefined), for which the Potency entry is “inactive”. On the same count and under the same terms, with `CC(C)[C@@H](C(=O)O)N1Cc2c(cc(O)c3c2O[C@]2(C3)[C@H](C)CCC3C(C)(C)[C@H](O)[C@H](O)C[C@@]32C)C1=O` (some centres undefined) the entry was “inactive”.

With `Cc1cc(CO)c(O)c(C(=O)CC2CC(=O)NC(=O)C2)c1`, the Potency entry is “inactive”.

On to `C=C(COC(=O)C(C)C)C1Oc2cc(C(C)=O)ccc2C1OC(=O)C(C)C` (centres undefined), for which the Potency result is “inactive”. `C[C@@H]1CC[C@]2(C(=O)O)CC[C@]3(C)C(=CCC4[C@@]5(C)C[C@@H](O)[C@H](O)[C@@](C)(CO)C5CC[C@]43C)C2[C@H]1C` (some centres undefined): the Potency result is “inactive”. Turning to `CC(C)=CCC[C@](C)(O[C@@H]1O[C@H](CO)[C@@H](O)[C@H](O)[C@H]1O)[C@H]1CC[C@]2(C)[C@@H]1[C@H](O)CC1[C@@]3(C)CC[C@H](O)C(C)(C)C3[C@@H](O[C@@H]3O[C@H](CO)[C@@H](O)[C@H](O)[C@H]3O[C@@H]3O[C@@H](C)[C@H](O)[C@@H](O)[C@H]3O)C[C@]12C` (some centres undefined), the Potency result was “inactive”. On the same count and under the same terms, with `C[C@@H]1O[C@@H](OC2C(CO)OC(OCC3OC(OC(=O)[C@]45CCC(C)(C)CC4C4=CCC6[C@@]7(C)CC[C@@H](O)[C@](C)(C(=O)O)C7CC[C@@]6(C)[C@]4(C)CC5)C(O)C(O)C3O)C(O)C2O)[C@H](O)[C@H](O)[C@H]1O` (some centres undefined) the entry was “inactive”.

Source of the values: PubChem BioAssay (NCATS).
